Screening data: PubChem, National Center for Advancing Translational Sciences (NCATS)
Hits are enriched below; roughly 21% of the tested compounds scored in any of these assays.
CHX counter – counter-screen for Shiga toxin inhibitors: cycloheximide protein synthesis inhibition | 300,000 compounds, 12% hits | max response, % | cell reporter, cycloheximide protein synthesis inhibition counterscreen; in the data active = max response mostly above about 13%, no sharp cut-off; inactive = mostly below about 14%; note: read at 38.3 µM for the half of the compounds with a filed dose
Shiga inhibitor – Shiga toxin inhibition; Vero cells, Shiga toxin protein synthesis inhibition reporter; inhibition, % at 38.7 µM; 290,000 compounds, 9.2% hits; AID 2315; in the data active = inhibition mostly above about 28%, no sharp cut-off; inactive = mostly below about 43%
Pf growth 48h – inhibits P. falciparum growth in the first generation, 48 h | P. falciparum luciferase growth in erythrocytes, 48 h | AID 504832 | 310,000 compounds, 5.9% hits | Potency, µM (series often up to 28.7 µM), hits mostly inhibitors
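Read-out is firefly luciferase luminescence from an integrated reporter in P. falciparum, so falling signal marks reduced parasite growth. Infected erythrocytes were at 2% hematocrit and 0.1% parasitemia (final) in Albumax-supplemented RPMI 1640.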
Sm TGR inh – S. mansoni TGR enzyme inhibition; purified TGR, DTNB reduction, TNB absorbance 405 nm; Potency, µM (highest dose often 114 µM), hits mostly inhibitors; 360,000 compounds, 3% hits; AID 485364; note: nearly all actives have a fitted effect of over 60% in size
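TGR 20 nM + NADPH 100 uM (dispensed conc.), cpd preinc 15 min RT; start with NADPH (500 uM addition) then DTNB (15 mM addition). Kinetic TNB absorbance, 405 nm filter. Four-parameter Hill fit across titration.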
Pf growth 96h – inhibits malaria parasite growth, 96 h | P. falciparum luciferase reporter growth, 96 h | Potency, µM (doses to about 28.7 µM), hits mostly inhibitors | 320,000 compounds, 6.9% hits | AID 504834
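Delayed-death screen, second-generation endpoint: infected erythrocytes, 2% hematocrit, 0.05% parasitemia final; 96 hours at 37 C, 5% CO2; luciferase detection reagent; luminescence decrease equals reduced growth.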
NS1 inh – blocks influenza NS1 protein function; 270,000 compounds, 0.4% hits; AID 2326; Potency, µM (doses to about 46.1 µM); calls by dose curve; note: actives are rising curves; nearly all actives have a fitted effect of over 50% in size
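S. cerevisiae expressing influenza A NS1, grown in glucose, washed, then diluted 1:100 into pH 6.0 -URA galactose medium with 23 nl compound. Growth recovery read as OD600; NS1-free strain serves as control.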
A number is an active result; n = inactive; u = inconclusive; x = no result shown; + = active, no number; [ ] = remark or other dose. Unless noted, calls come from the whole dose curve; as a rule, active = well fitted curve in the direction sought with a large enough effect; inconclusive = small, poorly fitted or top-dose-only effect, or another doubt; inactive = no such curve, though single readings can be large; an effect the other way counts as inactive or inconclusive.

SMILES	CHX counter	Shiga inhibitor	Pf growth 48h	Sm TGR inh	Pf growth 96h	NS1 inh
COc1ccc(OC)c(Cc2nnc(CCC(=O)NC3CCCCCCC3)o2)c1	33	77	n	x	u	n
COc1ccc2c(c1)c(CC(=O)NCc1cc([N+](=O)[O-])ccc1O)c(C)n2C(=O)c1ccc(Cl)cc1	n	n	u	n	5.9µM	u
COc1ccccc1CNC(=O)C1CCN(Cc2nc(-c3cccc(Cl)c3)oc2C)CC1	n	n	10.4µM	n	n	n
CC(=O)Nc1cc2c(ccc3ccccc32)oc1=O	n	n	n	n	n	x
O=C(Nc1nnc(Cc2ccccc2)s1)c1ccco1	n	n	x	n	n	n
NC(N)=NC(N)=NCCc1ccccc1	n	n	n	n	u	n
COc1ccccc1CCC(=O)OCC(=O)Nc1ccc2[nH]c(=O)[nH]c2c1	x	x	n	n	n	x
N#CCCn1nc(-c2ccccc2)cc1Nc1ccccc1NC(=O)c1cccs1	n	n	5.2µM	n	n	n
CCOC(=O)c1c(COC(=O)c2ccco2)nc2ccccc2[n+]1[O-]	n	n	n	u	n	n
CSc1nsc(SCC(=O)Nc2ccc(NC(C)=O)cc2)n1	n	n	n	n	n	n
O=C(c1ccc2nc(-c3ccco3)c(-c3ccco3)nc2c1)N1CCN(c2ccccc2)CC1	n	n	n	35µM	x	n
C=CCOc1ccc(CNc2nccs2)cc1OC	26	22	n	n	u	n
O=C(c1cccc(Cl)c1)N(Cc1ccco1)Cc1ccccc1Cl	x	x	x	n	x	x
CN(c1ccc(O)cc1)c1nc(-c2ccccc2)cs1	62	+	n	n	n	n
COc1ccc(C2CC(c3ccc4ccccc4c3OC(C)=O)=NN2C(C)=O)cc1 (stereo unspecified)	24.5	59.5	u	n	n	n
COc1ccc(S(=O)(=O)N2CCOCC2)cc1NC(=O)c1cc(C)oc1C	x	x	u	n	11.7µM	x
O=C(Nc1scc(-c2ccccc2)c1C(=O)O)c1ccco1	31	63	n	u	n	n
Oc1ccc(-c2[nH]ncc2-c2cnn(-c3ccccc3)c2)c(O)c1	n	n	n	n	u	x
Cc1cc(C)c(S(=O)(=O)Cc2ccccc2)c(OC(C)C)n1	n	n	u	n	10µM	n
O=C(CN1CCOCC1)Nc1nc(-c2ccccc2Cl)cs1	n	n	n	n	n	n
CCC(C)(C)n1nnnc1C(c1ccc(OC)c(OC)c1)N1CCN(c2ccc(F)cc2)CC1 (stereo unspecified)	n	n	13µM	n	x	n
COc1ccc(CCNC(=O)CCc2nnc(Cc3ccc4c(c3)OCO4)o2)c(OC)c1	n	n	n	u	n	n
COc1ccc(Nc2oc(-c3ccc(COc4cccc(C)c4)o3)nc2C#N)cc1	x	x	x	n	x	x
Cc1ccccc1NC(=S)NC(C)CCc1ccccc1 (stereo unspecified)	n	n	u	n	13µM	n
Cc1ccc(C)n1-c1nccc(-c2cccs2)n1	n	n	n	n	u	n
SMILES	CHX counter	Shiga inhibitor	Pf growth 48h	Sm TGR inh	Pf growth 96h	NS1 inh
CCOc1ccccc1NC(=O)CC1(CC(=O)N2CCOCC2)CCCC1	x	x	u	40µM	u	x
CN(C)c1ccc(C(=O)c2ccc(N(C)C)c3ccccc23)cc1	25	68	u	n	n	n
Cc1ccc(-c2csc(NC(=O)C3CSC4(C)CCC(=O)N34)n2)cc1 (stereo unspecified)	x	x	n	56µM	n	x
O=C(CSc1nnc(CNc2ccc(F)cc2)o1)c1ccccc1	21	n	u	n	n	n
Cc1ccc(-c2nnn(CC(=O)N(CC3CCCO3)C(C(=O)NC3CCCC3)c3ccc(F)cc3)n2)o1 (stereo unspecified)	n	n	11.7µM	n	x	n
O=Cc1cn(-c2ccccc2)nc1-c1cc2cc(O)ccc2oc1=O	n	n	n	n	x	n
Cc1ccc(C(=O)NNC(=O)c2ccc(NC(=O)C(C)(C)C)cc2)cc1	n	n	n	n	15µM	n
O=C(Cc1ccccc1)Nc1ccc(N2CCCCC2)cc1	31	83	n	n	n	n
Cc1ccc(-c2cc(C(=O)O)n(-c3ccc(S(N)(=O)=O)cc3)n2)cc1	n	n	n	n	n	n
O=C(NC(=S)N1CCCC(C(F)(F)F)C1)c1ccc(F)cc1 (stereo unspecified)	n	n	u	n	u	n
Cc1nn(-c2ccccc2)c(C)c1/C=N/O	13.7	n	n	n	n	n
CC(=O)Oc1c(/C=C(\C#N)C(N)=O)[nH]c2ccccc12	n	n	10µM	n	n	n
O=C(Nc1ccc(Cl)c(Cl)c1)c1cccnc1	35.2	x	n	n	u	n
O=P(CCNCc1ccco1)(c1ccccc1)c1ccccc1	n	n	n	n	n	n
Cc1nc2cc(C(=O)O)ccc2s1	44	133	n	n	n	n
Cc1cc(C(=O)NCC(=O)OC(C(=O)Nc2cc(C(F)(F)F)ccc2Cl)c2ccccc2)ccc1[N+](=O)[O-] (stereo unspecified)	n	n	x	n	u	n
CC1CCN(C(=O)Cn2nnc(-c3cccs3)n2)CC1	38.9	68.3	n	n	u	n
COC(=O)c1cc(C(=O)OC)cc(-n2c(C)cc(C(=O)COC(=O)CNS(=O)(=O)c3ccc(C)cc3)c2C)c1	n	n	n	n	n	u
CC(=O)c1c(C)[nH]c(C(=O)Nc2cc(S(=O)(=O)N3CCCCC3)ccc2C)c1C	x	x	13.1µM	n	13.1µM	x
COC(=O)[C@@H]1[C@@H]2C[C@H]3c4[nH]c5ccccc5c4CCN3C[C@@H]2CC[C@@H]1OS(=O)(=O)O	x	x	x	x	x	n
Cc1oc2ncnc(N3CCCCC3)c2c1C(=O)N1CCN(c2ccc(Cl)cc2)CC1	x	x	x	n	x	x
O=C(CCCn1cnc([N+](=O)[O-])n1)Nc1cccc(O)c1	n	n	n	n	n	x
CC(C)NC(=O)COc1ccc(S(=O)(=O)N2CCCC2)cc1	n	n	n	n	1.5µM	n
Cc1nc2ccc(OC(=O)c3ccccc3)cc2s1	13	n	n	n	n	n
CC(=O)c1sc(N/N=C\c2ccc(Br)cc2)nc1C	72	+	n	n	u	n
SMILES	CHX counter	Shiga inhibitor	Pf growth 48h	Sm TGR inh	Pf growth 96h	NS1 inh
O=C(Cn1cc(C(F)(F)F)ccc1=O)N1CCc2ccccc2C1	x	x	n	n	n	x
Cc1csc(NC(=O)c2cccs2)n1	55	100	n	n	x	n
COc1ccc(NC(=O)CN2CCCCC2)cc1	34.4	n	n	n	n	n
CCc1cccc(C)c1NC(=O)c1cc(-c2ccncc2)nc2ccccc12	x	x	10µM	n	9.3µM	x
COc1ccc(OC)c(C(c2nnnn2Cc2ccccc2)N2CCN(C)CC2)c1 (stereo unspecified)	n	n	n	n	n	n
O=C(C1CCCCC1)N1CCN(c2ccnc3cc(Cl)ccc23)CC1	n	n	1.9µM	n	3.3µM	n
Cc1ccn2cc(CNC(=O)c3cccc(C(F)(F)F)c3)nc2c1	x	x	x	n	x	x
